# Records with an inconclusive call do not appear. Calls of active or inactive are those of the source. How the source made its calls: active means hit-call score of the fitted dose curve at least 0.9, where 1 is the maximum; inconclusive means response in the unintended direction; inactive means score below 0.9.
# Key:
# [1] = biological target: human Tropomyosin Receptor Kinase A (TRKA), NTRK1 (gene 4914) (UniProt P04629); assay: NVS_ENZ_hTrkA: NovaScreen (NVS) Enzymatic Assay for human Tropomyosin Receptor Kinase A (TRKA) (AID 2283224)
# Sequence of human Tropomyosin Receptor Kinase A (TRKA), NTRK1 (gene 4914) (P04629 whole entry, looked up): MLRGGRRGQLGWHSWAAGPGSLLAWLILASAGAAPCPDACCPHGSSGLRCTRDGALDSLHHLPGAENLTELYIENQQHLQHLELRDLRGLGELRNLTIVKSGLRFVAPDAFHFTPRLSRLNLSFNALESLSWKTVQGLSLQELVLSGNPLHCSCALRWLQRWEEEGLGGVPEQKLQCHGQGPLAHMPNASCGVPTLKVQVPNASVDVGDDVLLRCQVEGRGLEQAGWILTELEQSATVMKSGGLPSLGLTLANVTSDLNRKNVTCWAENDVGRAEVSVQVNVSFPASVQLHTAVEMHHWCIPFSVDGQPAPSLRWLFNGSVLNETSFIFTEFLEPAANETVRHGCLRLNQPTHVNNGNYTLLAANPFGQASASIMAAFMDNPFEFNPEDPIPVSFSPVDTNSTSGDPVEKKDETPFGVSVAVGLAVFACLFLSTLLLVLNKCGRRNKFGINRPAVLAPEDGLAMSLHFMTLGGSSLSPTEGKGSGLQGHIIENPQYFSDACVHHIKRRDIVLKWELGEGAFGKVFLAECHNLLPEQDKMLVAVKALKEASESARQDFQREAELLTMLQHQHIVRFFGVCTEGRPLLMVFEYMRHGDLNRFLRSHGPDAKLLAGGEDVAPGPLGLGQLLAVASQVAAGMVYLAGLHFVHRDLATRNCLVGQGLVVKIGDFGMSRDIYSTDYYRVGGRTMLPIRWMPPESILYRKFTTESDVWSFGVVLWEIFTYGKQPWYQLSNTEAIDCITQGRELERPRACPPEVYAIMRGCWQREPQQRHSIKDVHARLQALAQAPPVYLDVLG
# Procedure, shortened: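 Compounds were screened at 25 uM in duplicate, then concentration series to a 50 uM top for those meeting threshold (e.g. 30% inhibition). Enzyme was recombinant human TrkA, incubated 1 h. Product formation was quantified by fluorescence after mobility-shift separation.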
# [2] = biological target: human Sirtuin 3 (SIRT3), SIRT3 (gene 23410) (UniProt Q9NTG7); assay: NVS_ENZ_hSIRT3: NovaScreen (NVS) Enzymatic Assay for human Sirtuin 3 (SIRT3) (AID 2283222)
# Sequence of human Sirtuin 3 (SIRT3), SIRT3 (gene 23410) (Q9NTG7 whole entry, looked up): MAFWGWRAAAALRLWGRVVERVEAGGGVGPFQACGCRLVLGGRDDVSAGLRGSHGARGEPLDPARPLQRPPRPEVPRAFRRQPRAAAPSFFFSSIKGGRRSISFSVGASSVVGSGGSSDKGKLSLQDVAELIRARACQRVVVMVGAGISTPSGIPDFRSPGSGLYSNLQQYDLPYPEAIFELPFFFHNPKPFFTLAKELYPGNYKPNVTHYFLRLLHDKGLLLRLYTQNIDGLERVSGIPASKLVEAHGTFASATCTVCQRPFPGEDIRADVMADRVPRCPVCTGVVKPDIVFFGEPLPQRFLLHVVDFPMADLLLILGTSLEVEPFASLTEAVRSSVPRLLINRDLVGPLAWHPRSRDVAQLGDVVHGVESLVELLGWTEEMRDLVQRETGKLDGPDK
# Procedure, shortened: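 Cell-free enzyme assay with recombinant protein and fluorescent substrate, product separated by electrophoretic mobility shift; read 1 hour after dosing. Screened in duplicate at 25 uM, then singleton concentration-response up to 50 uM; loss of signal versus DMSO.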
# [3] = biological target: human Protein Tyrosine Phosphatase Receptor Type F (PTPRF), PTPRF (gene 5792) (UniProt P10586); assay: NVS_ENZ_hPTPRF: NovaScreen (NVS) Enzymatic Assay for human Protein Tyrosine Phosphatase Receptor Type F (PTPRF) (AID 2283213)
# Sequence of human Protein Tyrosine Phosphatase Receptor Type F (PTPRF), PTPRF (gene 5792) (P10586 whole entry, looked up): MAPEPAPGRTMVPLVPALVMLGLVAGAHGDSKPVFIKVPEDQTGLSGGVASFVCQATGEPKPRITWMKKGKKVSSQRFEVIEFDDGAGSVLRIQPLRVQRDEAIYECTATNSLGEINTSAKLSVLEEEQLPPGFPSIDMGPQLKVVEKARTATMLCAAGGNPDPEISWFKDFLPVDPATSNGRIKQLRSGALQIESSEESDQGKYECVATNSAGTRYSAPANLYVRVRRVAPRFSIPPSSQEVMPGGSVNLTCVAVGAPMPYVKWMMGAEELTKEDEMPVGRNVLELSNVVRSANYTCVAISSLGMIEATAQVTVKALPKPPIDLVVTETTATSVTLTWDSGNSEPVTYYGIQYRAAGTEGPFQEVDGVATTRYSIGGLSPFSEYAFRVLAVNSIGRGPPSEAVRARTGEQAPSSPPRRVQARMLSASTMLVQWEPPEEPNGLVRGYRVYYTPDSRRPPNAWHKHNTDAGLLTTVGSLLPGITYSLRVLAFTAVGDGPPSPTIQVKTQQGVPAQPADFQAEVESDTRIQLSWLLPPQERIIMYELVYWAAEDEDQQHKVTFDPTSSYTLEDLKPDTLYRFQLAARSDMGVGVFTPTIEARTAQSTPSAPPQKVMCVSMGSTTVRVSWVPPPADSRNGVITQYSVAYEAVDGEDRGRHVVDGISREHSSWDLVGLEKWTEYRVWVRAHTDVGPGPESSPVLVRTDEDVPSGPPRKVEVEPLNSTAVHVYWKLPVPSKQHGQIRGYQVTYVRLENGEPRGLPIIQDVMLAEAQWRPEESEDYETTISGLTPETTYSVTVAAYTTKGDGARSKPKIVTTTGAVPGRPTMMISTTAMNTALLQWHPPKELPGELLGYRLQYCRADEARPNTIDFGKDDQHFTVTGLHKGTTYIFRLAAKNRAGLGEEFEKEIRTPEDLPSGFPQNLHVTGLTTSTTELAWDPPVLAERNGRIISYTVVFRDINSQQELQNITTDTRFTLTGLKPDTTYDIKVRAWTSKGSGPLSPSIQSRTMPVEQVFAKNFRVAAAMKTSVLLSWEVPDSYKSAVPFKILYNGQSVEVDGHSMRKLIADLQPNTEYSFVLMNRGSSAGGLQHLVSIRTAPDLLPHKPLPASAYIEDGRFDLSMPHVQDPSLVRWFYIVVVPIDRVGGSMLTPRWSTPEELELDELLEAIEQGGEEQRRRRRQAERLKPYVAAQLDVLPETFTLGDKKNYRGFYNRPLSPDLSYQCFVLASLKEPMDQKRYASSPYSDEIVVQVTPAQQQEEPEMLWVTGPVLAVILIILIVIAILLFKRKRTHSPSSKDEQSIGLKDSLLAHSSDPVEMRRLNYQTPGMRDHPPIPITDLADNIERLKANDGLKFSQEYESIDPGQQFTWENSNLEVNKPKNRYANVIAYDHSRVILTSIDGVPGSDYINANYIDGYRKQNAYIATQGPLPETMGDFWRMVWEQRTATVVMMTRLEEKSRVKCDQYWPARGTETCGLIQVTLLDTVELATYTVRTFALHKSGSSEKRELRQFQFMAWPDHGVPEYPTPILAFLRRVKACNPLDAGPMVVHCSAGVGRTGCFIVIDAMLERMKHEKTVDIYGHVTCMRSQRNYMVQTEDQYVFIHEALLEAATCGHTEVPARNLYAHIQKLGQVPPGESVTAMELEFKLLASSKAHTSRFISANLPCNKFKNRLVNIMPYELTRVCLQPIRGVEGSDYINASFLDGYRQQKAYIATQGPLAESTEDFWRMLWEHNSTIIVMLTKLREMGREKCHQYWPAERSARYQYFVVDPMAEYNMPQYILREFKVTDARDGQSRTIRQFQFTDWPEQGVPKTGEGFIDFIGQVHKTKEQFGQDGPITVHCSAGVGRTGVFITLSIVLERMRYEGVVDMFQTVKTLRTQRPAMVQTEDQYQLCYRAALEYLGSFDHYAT
# Procedure, shortened: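 Cell-free fluorescence enzyme assay with recombinant protein and substrate; product separated by electrophoretic mobility shift. Read 1 h after dosing, single 25 uM duplicate screen, then concentration-response up to 50 uM; loss of signal vs DMSO.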
# [4] = biological target: human Raf-1 Proto-Oncogene, serine/threonine Kinase (RAF1), RAF1 (gene 5894) (UniProt P04049); assay: NVS_ENZ_hRAF1: NovaScreen (NVS) Enzymatic Assay for human Raf-1 Proto-Oncogene, serine/threonine Kinase (RAF1) (AID 2283216)
# Experimental: (§1) NVS_ENZ_hRAF1 is a biochemical, single-readout assay that uses extracted gene-proteins in a cell-free assay. Measurements were taken 1 hour after chemical dosing in a 384-well plate.NVS_ENZ_hRAF1 is one of one assay component(s) measured or calculated from the NVS_ENZ_hRAF1 assay. It is designed to make measurements of enzyme activity, a form of enzyme reporter, as detected with fluorescence intensity signals by Fluorescence and electrophoretic mobility shift technology.Data from the assay component NVS_ENZ_hRAF1 was analyzed into 1 assay endpoint. This assay endpoint, NVS_ENZ_hRAF1, was analyzed in the positive analysis fitting direction relative to DMSO as the negative control and baseline of activity. Using a type of enzyme reporter, loss-of-signal activity can be used to understand changes in the enzymatic activity as they relate to the gene RAF1. Furthermore, this assay endpoint can be referred to as a primary readout, because this assay has produced multiple assay endpoints where this one serves a enzymatic activity function. To generalize the intended target to other relatable targets, this assay endpoint is annotated to the kinase intended target family, where the subfamily is serine/threonine kinase.
# (§2) Binding assays used specific radioligands (tritiated, iodinated) with non-radioactive competitive displacement ligands in agonist or antagonist protocols (as indicated) and various reference compounds and inhibitors to titrate specific binding to receptors and transporters. Most enzyme assays (CYPs, kinases, phosphatases, proteases, HDACs) used recombinant protein and specific substrates (fluorescence mostly, some colorimetric and radioactive) and inhibitors, followed by a biochemical separation of substrate and product. All assays for the biochemical HTS were initially run in duplicate at a single concentration (10 uM for CYP450 assays and 25 uM for all others). Assay-chemical combinations meeting a pre-defined threshold (e.g., 30% inhibition and other criteria defined below) were then run in singleton concentration-response format with maximum concentration of 20 uM for CYPs and 50 uM for all others. Each assay was run with positive and negative controls, and concurrent controls on every plate. The follow-up (secondary) screen tested active chemical-pairs in concentration series, as well as a few additional assays not tested in the primary screen, some selected negative inactives, and several cases re-run in the concentration series for confirmatory purposes.
# [5] = biological target: human Rho Associated Coiled-coil Containing Protein Kinase 1 (ROCK1), ROCK1 (gene 6093) (UniProt Q13464); assay: NVS_ENZ_hROCK1: NovaScreen (NVS) Enzymatic Assay for human Rho Associated Coiled-coil Containing Protein Kinase 1 (ROCK1) (AID 2283214)
# Experimental: as §1, with “NVS_ENZ_hROCK1” for “NVS_ENZ_hRAF1”, “plate.NVS_ENZ_hROCK1” for “plate.NVS_ENZ_hRAF1”, “NVS_ENZ_hROCK1,” for “NVS_ENZ_hRAF1,”, “ROCK1.” for “RAF1.”
# Binding assays used specific radioligands (tritiated, iodinated) with non-radioactive competitive displacement ligands in agonist or antagonist protocols (as indicated) and various reference compounds and inhibitors to titrate specific binding to receptors and transporters. Most enzyme assays (CYPs, kinases, phosphatases, proteases, HDACs) used recombinant protein and specific substrates (fluorescence mostly, some colorimetric and radioactive) and inhibitors, followed by a biochemical separation of substrate and product. All assays for the biochemical HTS were initially run in duplicate at a single concentration (10 uM for CYP450 assays and 25 uM for all others). […] Each assay was run with positive and negative controls, and concurrent controls on every plate. […]
# [6] = biological target: human Sirtuin 2 (SIRT2), SIRT2 (gene 22933) (UniProt Q8IXJ6); assay: NVS_ENZ_hSIRT2: NovaScreen (NVS) Enzymatic Assay for human Sirtuin 2 (SIRT2) (AID 2283217)
# Sequence of human Sirtuin 2 (SIRT2), SIRT2 (gene 22933) (Q8IXJ6 whole entry, looked up): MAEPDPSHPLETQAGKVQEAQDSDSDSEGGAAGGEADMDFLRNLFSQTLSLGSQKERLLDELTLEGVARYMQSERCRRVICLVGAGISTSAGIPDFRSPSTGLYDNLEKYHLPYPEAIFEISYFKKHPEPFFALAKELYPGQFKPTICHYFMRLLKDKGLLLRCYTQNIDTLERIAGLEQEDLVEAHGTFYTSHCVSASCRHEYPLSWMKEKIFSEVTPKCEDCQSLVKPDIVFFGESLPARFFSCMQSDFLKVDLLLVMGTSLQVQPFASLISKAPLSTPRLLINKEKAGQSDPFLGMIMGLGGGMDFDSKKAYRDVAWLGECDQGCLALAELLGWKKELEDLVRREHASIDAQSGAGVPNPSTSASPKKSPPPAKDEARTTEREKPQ
# Procedure, shortened: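 Single-point duplicate screen at 25 uM, then concentration-response (max 50 uM) for chemicals passing threshold. Enzyme activity of recombinant human SIRT2 measured after 1 hr by fluorescence with mobility-shift separation of product; DMSO baseline.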
# [7] = biological target: human SRC Proto-Oncogene, Non-receptor Tyrosine Kinase (SRC), SRC (gene 6714) (UniProt P12931); assay: NVS_ENZ_hSRC: NovaScreen (NVS) Enzymatic Assay for human SRC Proto-Oncogene, Non-receptor Tyrosine Kinase (SRC) (AID 2283223)
# Procedure, shortened: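 Compounds passing 30% inhibition at 25 uM (duplicate) were titrated to a top concentration of 50 uM. Enzyme activity read by fluorescence with mobility-shift substrate/product separation after 1 h; DMSO baseline.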
# [8] = biological target: human Tyrosine Protein Kinase Receptor Tie-2 (Tie2), TEK (gene 7010) (UniProt Q02763); assay: NVS_ENZ_hTie2: NovaScreen (NVS) Enzymatic Assay for human Tyrosine Protein Kinase Receptor Tie-2 (Tie2) (AID 2283225)
# Sequence of human Tyrosine Protein Kinase Receptor Tie-2 (Tie2), TEK (gene 7010) (Q02763 whole entry, looked up): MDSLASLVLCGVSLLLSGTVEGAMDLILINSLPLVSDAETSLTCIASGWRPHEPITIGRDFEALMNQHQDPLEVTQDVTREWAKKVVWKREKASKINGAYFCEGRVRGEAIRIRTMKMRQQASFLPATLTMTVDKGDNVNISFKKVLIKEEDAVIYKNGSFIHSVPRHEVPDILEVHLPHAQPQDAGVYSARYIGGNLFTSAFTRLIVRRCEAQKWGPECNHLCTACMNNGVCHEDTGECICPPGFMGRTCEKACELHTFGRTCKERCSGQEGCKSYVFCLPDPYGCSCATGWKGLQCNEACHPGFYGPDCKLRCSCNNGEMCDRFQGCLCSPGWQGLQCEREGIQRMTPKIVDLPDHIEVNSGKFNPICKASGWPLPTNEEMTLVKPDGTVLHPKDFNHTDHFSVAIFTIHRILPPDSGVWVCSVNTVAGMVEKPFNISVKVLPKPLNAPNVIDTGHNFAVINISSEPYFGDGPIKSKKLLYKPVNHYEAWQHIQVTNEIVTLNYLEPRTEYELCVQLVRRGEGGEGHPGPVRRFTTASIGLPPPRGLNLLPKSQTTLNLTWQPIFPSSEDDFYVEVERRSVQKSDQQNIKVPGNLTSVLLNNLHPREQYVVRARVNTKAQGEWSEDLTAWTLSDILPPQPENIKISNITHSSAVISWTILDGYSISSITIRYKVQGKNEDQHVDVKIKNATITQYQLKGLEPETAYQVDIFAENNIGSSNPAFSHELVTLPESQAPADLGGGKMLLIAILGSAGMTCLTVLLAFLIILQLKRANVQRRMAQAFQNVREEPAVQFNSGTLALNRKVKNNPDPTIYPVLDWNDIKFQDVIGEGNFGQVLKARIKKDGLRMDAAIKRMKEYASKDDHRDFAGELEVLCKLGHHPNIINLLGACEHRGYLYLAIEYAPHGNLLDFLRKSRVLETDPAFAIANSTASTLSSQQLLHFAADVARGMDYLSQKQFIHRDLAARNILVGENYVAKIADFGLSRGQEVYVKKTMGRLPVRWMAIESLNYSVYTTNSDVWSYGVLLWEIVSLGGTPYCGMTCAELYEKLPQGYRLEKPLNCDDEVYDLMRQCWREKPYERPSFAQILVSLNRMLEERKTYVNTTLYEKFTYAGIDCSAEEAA
# Experimental: as §1, with “NVS_ENZ_hTie2” for “NVS_ENZ_hRAF1”, “plate.NVS_ENZ_hTie2” for “plate.NVS_ENZ_hRAF1”, “NVS_ENZ_hTie2,” for “NVS_ENZ_hRAF1,”, “TEK.” for “RAF1.”, “receptor tyrosine” for “serine/threonine”
# as §2
# [9] = biological target: human Protein Tyrosine Phosphatase Receptor Type M (PTPRM), PTPRM (gene 5797) (UniProt P28827); assay: NVS_ENZ_hPTPRM: NovaScreen (NVS) Enzymatic Assay for human Protein Tyrosine Phosphatase Receptor Type M (PTPRM) (AID 2283215)
# Procedure, shortened: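 Read-out is fluorescence after electrophoretic separation of substrate and product, taken 1.33 h post-dosing with recombinant enzyme. Compounds screened at 25 uM in duplicate, then concentration series for actives; activity as signal loss relative to DMSO.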
# [10] = biological target: human Sirtuin 1 (SIRT1), SIRT1 (gene 23411) (UniProt Q96EB6); assay: NVS_ENZ_hSIRT1: NovaScreen (NVS) Enzymatic Assay for human Sirtuin 1 (SIRT1) (AID 2283219)
# Procedure, shortened: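 Cell-free recombinant SIRT1 with a fluorescent substrate; substrate and product separated by electrophoretic mobility shift and read by fluorescence intensity, 1 h after dosing. Primary screen at 25 uM in duplicate; hits re-run in concentration-response up to 50 uM, relative to DMSO.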
structure (smiles),measurement,setting,value
COC(=O)N(C(=O)N1CO[C@@]2(C(=O)OC)Cc3cc(Cl)ccc3C2=N1)c1ccc(OC(F)(F)F)cc1,AC50,[1],28.7 µM (active)
CCCCC(C#N)(Cn1cncn1)c1ccc(Cl)cc1 (configuration not stated),AC50,[2],10.4 µM (active)
same,AC50,[1],19.5 µM (active)
COP(=S)(OC)SCn1nnc2ccccc2c1=O,outcome,[3],inactive
same,outcome,[4],inactive
CCOP(=S)(OCC)Oc1nc(Cl)n(C(C)C)n1,outcome,[5],inactive
Clc1nc(Cl)nc(Nc2ccccc2Cl)n1,outcome,[2],inactive
same,AC50,[1],7.05 µM (active)
CS(=O)(=O)c1ccc(C(=O)C2C(=O)CCCC2=O)c([N+](=O)[O-])c1,outcome,[4],inactive
CC(C)Nc1nc(Cl)nc(NC(C)C)n1,outcome,[1],inactive
CCC(C)n1c(=O)[nH]c(C)c(Br)c1=O (configuration not stated),outcome,[3],inactive
CCCCC(O)(Cn1cncn1)c1ccc(Cl)cc1Cl (configuration not stated),AC50,[6],15.9 µM (active)
same,outcome,[2],inactive
same,AC50,[1],21.9 µM (active)
CC(C)(C)C(=O)C(Oc1ccc(Cl)cc1)n1cncn1 (configuration not stated),outcome,[7],inactive
Nc1c(Cl)c(Cl)nc(C(=O)O)c1Cl,outcome,[8],inactive
CC(C)C1(C)N=C(c2ncccc2C(=O)O)NC1=O (configuration not stated),outcome,[8],inactive
CCOC(=O)C(C)OC(=O)c1cc(Oc2ccc(C(F)(F)F)cc2Cl)ccc1[N+](=O)[O-] (configuration not stated),outcome,[5],inactive
same,outcome,[4],inactive
O=C1C2CC=CCC2C(=O)N1SC(Cl)(Cl)Cl (configuration not stated),outcome,[9],inactive
same,AC50,[6],13 µM (active)
same,AC50,[10],13.3 µM (active)
same,AC50,[2],39.5 µM (active)
CCOc1nc(F)cc2nc(S(=O)(=O)Nc3c(Cl)cccc3Cl)nn12,outcome,[3],inactive
COC(=O)c1c(C(F)F)nc(C(F)(F)F)c(C2=NCCS2)c1CC(C)C,outcome,[4],inactive
OC(c1ccc(Cl)cc1)(c1ccc(Cl)cc1)C(Cl)(Cl)Cl,outcome,[8],inactive
CCCC(=NOCC)C1=C(O)CC(CC(C)SCC)CC1=O (configuration not stated),outcome,[3],inactive
same,outcome,[9],inactive
same,outcome,[4],inactive
COc1ccc(-c2ccccc2)cc1NNC(=O)OC(C)C,outcome,[4],inactive
CN/C(=N\[N+](=O)[O-])NCc1cnc(Cl)s1,outcome,[4],inactive
COP(=S)(OC)Oc1ccc([N+](=O)[O-])c(C)c1,AC50,[6],12.1 µM (active)
N#Cc1c(Cl)cccc1Cl,outcome,[3],inactive
CC1(C)C(C=C(Cl)Cl)C1C(=O)OC(C#N)c1cccc(Oc2ccccc2)c1 (configuration not stated),outcome,[4],inactive
same,outcome,[2],inactive
same,outcome,[8],inactive
Nc1cnn(-c2ccccc2)c(=O)c1Cl,outcome,[8],inactive
CN=C=S,outcome,[3],inactive
same,outcome,[4],inactive
same,outcome,[10],inactive
CCCN(CC)CC1COC2(CCC(C(C)(C)C)CC2)O1 (configuration not stated),outcome,[7],inactive
CCCCOCN(C(=O)CCl)c1c(CC)cccc1CC,outcome,[5],inactive

# Source: PubChem BioAssay (EPA / NIEHS)
